PubChem BioAssay (NCATS)
Results filed as inconclusive are left out. More than one record can exist for a structure, and the calls need not agree. The source made the active and inactive calls. The call rests on the fitted dose curve; in most records, active means well fitted inhibition curve with a large enough effect; inconclusive means small, poorly fitted or top-dose-only effect; inactive means flat fitted curve, though single readings scatter.

test: qHTS for Inhibitors of Plasmodium falciparum (DD2) proliferation (AID 504314); conditions: P. falciparum Dd2 in erythrocytes, SYBR Green growth, 72 h; series mostly up to 6.11 µM; activity, negative = inhibition: at the top concentration
From the text: Plasmodium falciparum is a virulent malarial parasite that kills 1-2 million people worldwide each year. Malaria not only inflicts tremendous suffering and morbidity on the human population, but has dramatically influenced the course of civilization with profound sociological and economic implications (Shah, S. 2010). Transmitted by mosquitoes, the sporozoite form of the parasite enters the blood stream to infect hepatocytes, where they become merozoites that infect red blood cells (erythrocytes). Within erythrocytes, merozoites begin a […] cycle of growth and division, after which the parasite is released to infect new red blood cells. Gametocytes, which form within erythrocytes as well, circulate in the bloodstream and are ingested by the mosquito, thereby completing the life cycle (see CDC website). To profile malarial lines for differential chemical responses and to identify inhibitors of malarial growth, an assay that measures P. falciparum growth and replication within erythrocytes was employed. This assay uses a DNA binding fluorescent dye (SYBR Green) to detect parasite DNA following cell lysis. Because mature erythrocytes lack DNA, only Plasmodium-derived DNA is detected. The P. falciparum line cp250, derived from a malarial isolate from Cambodia, (Mu, J., et al. 2010) was added to the panel of lines, Dd2, HB3, 7G8 and GB4 in this study.
Laboratory of Assay Development and Screening Technology [ADST] and NIH Chemical Genomics Center [NCGC]
Boston University, Chemistry Department, Center for Chemical Methodology and Library Development [CMLD-BU]
NIH National Institute of Allergy and Infectious Diseases [NIAID]
ADST Assay Protocol Summary:
The 1536-well SYBR Green viability assay was based on the method of Bennett et al (2004) and described previously in 1536-well format (Yuan J., et al. 2009). For screening 3 ul culture medium was dispensed into 1536 well black clear bottom plates (Aurora Biotechnologies) using a Multidrop Combi (Thermo Fisher Scientific Inc.), 23 nL compounds in DMSO were added by a pin transfer (Cleveland, P.H. and Koutz, P.J, 2005) using a pin tool-based delivery system (Kalypsys), and 5 ul of erythrocytes infected with P. falciparum one of five lines (cp250, Dd2, HB3, 7G8 or GB4, 0.3% parasitemia, 2.5% hematocrit final concentration) were added. The plates were incubated at 37C in a humidified incubator in 5% CO2 for 72 h, and 2 ul lysis buffer (20 mM Tris HCl, 10 mM EDTA, 0.16% saponin, 1.6% triton X, 10X SYBR Green I (supplied as 10,000X final concentration by Invitrogen) was added to each well. The plates were mixed for 25 sec with gentle shaking and incubated overnight at room temperature in the dark. The following morning, fluorescence intensity at 485(14) nm excitation and 535(25) nm emission wavelengths was measured on an EnVision (Perkin Elmer) plate reader. Plate reads were normalized relative to the control inhibitor (0.29 uM artemisinin) and vehicle (DMSO) wells present on each plate and then corrected by an algorithm using vehicle-only control plates at the beginning and end of the compound plate stack.
Shah, S. (2010). The Fever: how malaria has ruled humankind for 500,000 years. New York, Sarah Crichton Books.
CDC web site, http://www.cdc.gov/malaria/about/biology/index.html
Mu, J., Myers, R.A., Jiang, H., Liu, S., Ricklefs, S., Waisberg, M., Chotivanich, K., Wilairatana, P., Krudsood, S., White, N.J., et Plasmodium falciparum genome-wide scans for positive selection, recombination hot spots and resistance to antimalarial drugs Nature Genetics 2010, 42, pp 268-271
Bennett TN, Paguio, M., Gligorijevic, B., Seudieu, C., Kosar, A. D., Davidson, E., and Roepe, P. D. Novel, rapid, and inexpensive cell-based quantification of antimalarial drug efficacy Antimicrobial Agents Chemother. 2004, 48(5): pp 1807-10
Yuan J, Johnson RL, Huang RL, Wichterman J, Jiang HY, Hayton K, Fidock DA, Wellems TE, Inglese J, Austin CP, Su XZ. […]
Potency means the concentration at half of the fitted maximal effect.

Row | SMILES | activity, negative = inhibition | Potency
1 | O=C(c1ccccc1)[C@@H]1O[C@@H]1c1ccccc1 | -7.5% (inactive) | –
2 | CC[C@H](C)[C@@H](NC(=O)O[C@H]1C(=O)c2cc(OC)ccc2O[C@@H]1c1ccc(OC)c(Br)c1)C(=O)OC | -7.33% (inactive) | –
3 | CC(=O)OC[C@H]1O[C@H](CC=NO[C@H](C)c2cn([C@H](CO)Cc3ccccc3)nn2)C=C[C@@H]1OC(C)=O | 2.27% (inactive) | –
4 | CCOC(=O)C1=CN(CCc2cn(Cc3ccccc3)nn2)C(=O)NC1c1ccccc1 (stereo not given) | -4.88% (inactive) | –
5 | C=CCN1c2ccccc2[C@]23C[C@@H](C(=O)OC)N(C(=O)Nc4ccccc4F)C2=NC(C(=O)OC)=C(C(=O)OC)[C@H]13 | -0.766% (inactive) | –
6 | CCOC(=O)CN1C(=O)NC(CCc2ccccc2)C(C(=O)OC)=C1C (stereo not given) | -5.67% (inactive) | –
7 | O=C1[C@@H]2[C@H]3[C@H](O)[C@H](O)CC(=NOC[C@@H](O)COCc4ccco4)[C@@H]3CC[C@H]2C(=O)N1C[C@@H]1CCCO1 | -0.652% (inactive) | –
8 | CCCCc1nc2c(c3c1C[C@H](C)OC3)CN(S(=O)(=O)CCCC)CC2 | – | inactive
9 | COc1ccc(-c2nc(-c3ccccc3)c(NC(C)C)o2)cc1 | – | 1.69 µM (active)
10 | CC[C@@H](c1ccccc1)n1c(=O)n2n(c1=O)[C@H]1[C@H](O)[C@@H]3O[C@H]3C(=NOCc3ccccc3)[C@H]1CC2 | -5.89% (inactive) | –
11 | CCOC(=O)[C@@]1([C@@H](NC(=O)OC)c2ccccc2)CCCC1=O | -4.84% (inactive) | –
12 | C[C@@H]1CC2=CCCC2[C@]2(O1)C(=O)N(Cc1ccc(Br)cc1)c1cccc(Br)c12 (stereo not given in full) | -10.4% (inactive) | –
13 | COC(=O)C(C(=O)OC)c1ccccc1[N+](=O)[O-] | -6.7% (inactive) | –
14 | COCCN1C(=O)NC(c2ccc(Br)cc2)C(C(=O)OC)=C1C (stereo not given) | -0.476% (inactive) | –
15 | C=CCC1(O)C=CCC2C3C4C(OC(C)(C)C)C2C1C34 (stereo not given) | -1.76% (inactive) | –
16 | CC(=O)OC[C@H]1O[C@H](CC=NO[C@@H](C)CN2CCCc3nc(C)c(C)cc32)C=C[C@@H]1OC(C)=O | 3.99% (inactive) | –
17 | COC(=O)N[C@@H](c1cccc(F)c1)[C@]1(C(=O)OC)CCCC1=O | 3.24% (inactive) | –
18 | CCCCc1cc2c(cn1)=C(OC(=O)c1cccs1)C(C)(OC(=O)CC)C(=O)C=2 (stereo not given) | 1.64% [at 1.12 µM] (inactive) | 1.89 µM (active)
19 | C=CCOC(=O)NC(c1ccc(F)c(F)c1)C(C(C)=O)C(=O)OC (stereo not given) | -4.79% (inactive) | –
20 | Cc1cccc(C)c1Nc1oc(-c2ccccc2)nc1-c1ccccc1 | -5.58% (inactive) | –

Row | SMILES | activity, negative = inhibition | Potency
21 | COc1cccc(O[C@H]2C=C[C@@H](c3ccccc3)O[C@H]2CO)c1 | -6.54% (inactive) | –
22 | C=CCC(O)(C#Cc1ccccc1)c1ccccc1 (stereo not given) | -1.98% (inactive) | –
23 | COC(=O)CCC(=O)OC1(C)C(=O)C2=COC(c3ccc(OC)cc3)=CC2=C(Br)C1=O (stereo not given) | 2.26% (inactive) | –
24 | CCOC(=O)NN=Cc1ccccc1-c1cc(OC)ccc1OC | -3.1% (inactive) | –
25 | C[C@@H]1C=CCC(=O)N[C@@H](c2ccccc2)[C@H](C)C=CCC(=O)N[C@@H]1c1ccccc1 | -10.4% (inactive) | –
26 | CCN1C(=S)NC(c2ccccc2)C(C(=O)OC)=C1C (stereo not given) | -11.8% (inactive) | –
27 | COC(=O)N1C(c2ccccc2)=Cc2ccccc2C1CC(C)=O (stereo not given) | – | inactive
28 | COc1ccc(C=CNC(=O)Cc2ccc(OC)c(OC)c2)cc1 | -3.07% (inactive) | –
29 | CC(=O)C1=C(C)N(Cc2ccco2)C(=O)NC1c1ccccc1 (stereo not given) | -5.92% (inactive) | –
30 | FC(F)(F)c1ccc(-c2nc(-c3ccccc3)oc2Nc2ccc3ccccc3c2)cc1 | -3.09% (inactive) | –
31 | CC(C)=CCN1C(=O)C2(CC(C)=C[C@@H](C)O2)c2c(Br)cccc21 (stereo not given in full) | -12.7% (inactive) | –
32 | COCCN1C(=NCC(C)C)NC(c2ccccc2)C(C(=O)OC)=C1C (stereo not given) | -7.63% (inactive) | –
33 | COC(=O)N[C@H](CC(C)=O)c1ccc(F)cc1 | -3.89% (inactive) | –
34 | C=CC1=C2C=C(C3CC3)N(c3ccc(OC)cc3)C=C2C(=O)C(C)(OC(=O)c2ccco2)C1=O (stereo not given) | 0.839% [at 1.12 µM] (inactive) | –
35 | COCCN1C(=O)NC(CCc2ccccc2)C(C(C)=O)=C1C (stereo not given) | -6.15% (inactive) | –
36 | CCC12C=C(C=Cc3ccccc3)C(CC)(C1)C(c1ccccc1)CC2=O (stereo not given) | -2.18% (inactive) | –
37 | COc1ccc2c(c1)CO[C@H]([C@H](O)CO)[C@H]2C=Cc1ccccc1 | -2.57% (inactive) | –
38 | C=CCOC(=O)C(C(C)=O)[C@@H](NC(=O)OC)c1ccc2ccccc2c1 (stereo not given in full) | 5.94% (inactive) | –
39 | C=CC1=C2C=C(C3CC3)N(CCN3CCOCC3)C=C2C(=O)C(C)(OC(=O)c2ccco2)C1=O (stereo not given) | – | inactive
